Screen size: about 350,000 compounds; about 31,000 (8.9%) were called active. Roughly 15% stayed inconclusive and do not appear here. The sample holds actives, similar compounds and a random draw of the others, so the mix is not that of the screen. Calls follow the shape of the dose curve; as a rule, active = well fitted inhibition curve with a large enough effect; inconclusive = small, poorly fitted or top-dose-only effect; inactive = no such curve, though single readings can be large or run the other way.
These compounds were tested against Histone-lysine N-methyltransferase EHMT2 (Homo sapiens) (UniProt Q96KQ7) (assay: qHTS Assay for Inhibitors of Histone Lysine Methyltransferase G9a). Conditions: G9a H3K9 monomethylation, AlphaScreen, 2 h; series mostly up to 59 µM; activity, negative = inhibition: at the top concentration.
Summary of the method: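 Quantitative HTS format: methyltransferase activity on a biotin-tagged H3K9 peptide is measured by AlphaScreen, using a rabbit anti-monomethyl-H3K9 antibody with streptavidin donor and anti-IgG acceptor beads. Final levels are 20 nM enzyme, 500 nM peptide, 20 uM SAM; 2 h RT.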
% is scaled to controls: 0 for no effect and ±100 for the full control effect; potency is read from the fitted curve at half-maximal effect.
Also: nearly all actives have a fitted effect of over 75% in size.

Sequence of Histone-lysine N-methyltransferase EHMT2 (Homo sapiens) (Q96KQ7 913-1193 limits assumed): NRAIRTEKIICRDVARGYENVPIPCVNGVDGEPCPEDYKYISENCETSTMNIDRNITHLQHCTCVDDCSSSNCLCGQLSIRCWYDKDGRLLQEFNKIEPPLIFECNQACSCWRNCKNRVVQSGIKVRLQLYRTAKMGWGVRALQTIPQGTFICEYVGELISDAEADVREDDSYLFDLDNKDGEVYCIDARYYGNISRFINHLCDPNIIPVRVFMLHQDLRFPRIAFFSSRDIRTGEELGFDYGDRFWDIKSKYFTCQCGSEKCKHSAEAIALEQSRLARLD

Compound | activity, negative = inhibition | Potency
O=C(/C=C/c1ccc(Cl)c([N+](=O)[O-])c1)c1cccnc1 | – | 39.8 µM (active)
CCOC(=O)C1CCN(S(=O)(=O)c2cc(F)ccc2OC)CC1 | 11.3% [at 102 µM] (inactive) | –
Cc1ccc(-c2nc(SCc3ccc(Br)cc3)n3[nH]c(=O)cc3n2)cc1 | -1.28% (inactive) | –
COC(=O)c1ccc(C(=O)OC)c(NC(=S)N2CCN(c3cc(Cl)ccc3C)CC2)c1 | -9.2% (inactive) | –
CSc1nnc(-c2ccncc2)n1CCCN1CCCC1=O | – | 50.1 µM (active)
COc1ccc2c(c1)CCc1c(C(=O)Nc3cc(C)ccc3O)noc1-2 | -23.4% (inactive) | –
O=C(CCCN1CCc2[nH]c3ccc(F)cc3c2C1)c1ccc(F)cc1 | – | 50.1 µM (active)
CCCn1c(=N)n(CC(O)COc2ccccc2OC)c2ccccc21 (stereo not given) | 0.0305% (inactive) | –
O=c1c(=O)n(Cc2c(F)cccc2Cl)ccn1Cc1ccccc1 | -38% (inactive) | –
COc1ccc(-c2ccc(CCC(=O)O)n2-c2ccc(O)cc2)cc1 | – | 31.6 µM (active)
CCOC(=O)c1oc2c(CN3CCN(C)CC3)c(O)ccc2c(=O)c1-c1ccc(Br)cc1 | -3.73% (inactive) | –
CCOc1ccccc1C(=O)NCC(c1ccc(N(C)C)cc1)N1CCCC1 (stereo not given) | 2.29% [at 12.7 µM] (inactive) | –
COc1cc([N+](=O)[O-])ccc1NC(=S)N1CCN(c2ccccn2)CC1 | – | 44.7 µM (active)
O=C(COc1coc(CN2CCN(c3ccccc3)CC2)cc1=O)N1CCc2ccccc21 | -26.4% [at 102 µM] (inactive) | –
COc1ccccc1CNC(=O)COC(=O)c1sc(C)nc1C | 11.2% [at 2.33 µM] (inactive) | –
COc1ccc(S(=O)(=O)NCCCCOc2ccc(Cl)cc2)cc1 | 21.3% [at 2.33 µM] (inactive) | –
CC(=O)c1ccc(N2CCN(C3C(=O)c4ccccc4N3C(C)=O)CC2)cc1 (stereo not given) | -31.2% (inactive) | –
CCCCNC(=O)Cn1nc(C)c(S(=O)(=O)N2CCOCC2)c1C | 8.75% [at 12.7 µM] (inactive) | –
CCOC(=O)c1ccc(NC(=S)Nc2cc(C)cc(C)n2)cc1 | 10.3% [at 102 µM] (inactive) | –
Cc1ccc([N+](=O)[O-])c(OCCCNCC(C)O)c1 (stereo not given) | – | 12.6 µM (active)
CCN(Cc1ccccc1)S(=O)(=O)c1ccc2c(c1)CCCN2C(C)=O | 28.4% (inactive) | –
COc1ccc(NC(=O)NCc2ccc3c(c2)OCO3)c(OC)c1 | 123% [at 102 µM] (inactive) | –
Cc1nc2ccc(S(=O)(=O)NC(C(=O)NCc3ccccc3Cl)C(C)C)cc2s1 (stereo not given) | 7.62% (inactive) | –

Compound | activity, negative = inhibition | Potency
CCOC(=O)c1c(S(=O)(=O)N2CCCC(C(=O)NCc3ccc(F)cc3)C2)c(C)n(CC)c1C (stereo not given) | -3.56% (inactive) | –
COc1ccc(NC(=O)N2CCCn3nc(C)cc32)cc1OC | 5.44% (inactive) | –
COc1ccc(OC)c(-n2nnc(-c3nc(-c4cc(OC)c(OC)c(OC)c4)no3)c2C)c1 | -32.2% (inactive) | –
CCN(CC)S(=O)(=O)c1ccc2nc(COC(=O)c3n[nH]c4ccccc34)[nH]c2c1 | 12.7% [at 12.7 µM] (inactive) | –
COc1ccc(C(=O)NCC2CCCN2S(=O)(=O)c2cccs2)cc1OC (stereo not given) | 4.75% [at 102 µM] (inactive) | –
O=C1C2CCCN2C(=O)N1CCCCN1CCN(c2cccc(C(F)(F)F)c2)CC1 (stereo not given) | 2.49% [at 0.501 µM] (inactive) | –
Cc1nn(-c2ccc(N3CCCCC3)nn2)c(C)c1CCC(=O)NCc1ccccc1F | 10.5% (inactive) | –
O=C(NCCc1ccccc1)c1ccc2c(c1)N(Cc1ccc(F)cc1)C(=O)c1ccccc1S2(=O)=O | -0.301% (inactive) | –
COc1ccc(CNC(=O)c2ccc(NS(=O)(=O)c3ccc4[nH]c(=O)[nH]c4c3)cc2)cc1OC | 19.8% [at 12.7 µM] (inactive) | –
COc1ccccc1Nc1nc(N)nc(N)c1S(=O)(=O)c1ccccc1 | 27.8% (inactive) | –
COc1ccc(OCCn2cc(C(=O)C3CCCCC3)c3ccccc32)cc1 | 29.3% (inactive) | –
C#CCOCCOCCOCCNc1nc(N2CCN(C(=O)[C@H](CCCCN)n3cc(CCC(=O)O)nn3)CC2)nc(N2CCN(C(=O)[C@H](CCCCN)n3cc(CC(C)O)nn3)CC2)n1 (stereo not given in full) | -23.5% [at 2.33 µM] (inactive) | –
COc1ccc(OC(C)C(=O)NCCc2nc3ccccc3[nH]2)cc1 (stereo not given) | -6.9% [at 102 µM] (inactive) | –
Cc1ccccc1NC(=O)Cn1cc(C(=O)c2cccs2)c2ccccc21 | -6.24% (inactive) | –
Cc1nn(-c2ccccc2)c(C)c1NC(=O)COC(=O)c1cc(Cl)ccc1O | -41% [at 102 µM] (inactive) | –
CCOc1ccc(CCNC(=O)COC(=O)CCS(=O)(=O)c2ccc(C)cc2)cc1OCC | -3.67% [at 0.501 µM] (inactive) | –
CCOc1ccc(NC(=O)c2ncoc2-c2ccco2)cc1 | 7.16% (inactive) | –
CC(=O)NNC1=Nc2ccccc2N(C)C(C)C1 (stereo not given) | – | 31.6 µM (active)
C=CCC1(C#N)C(=S)NC(C)=C(C(=O)OCC)C1c1ccccc1 (stereo not given) | 1.33% [at 102 µM] (inactive) | –
Clc1ccc(CSc2nnc(/C=C/c3ccccc3)o2)c(Cl)c1 | 19.9% (inactive) | –
CCOC(=O)c1c(NC(=O)c2ccc(S(=O)(=O)N3CCCC(C)C3)cc2)sc2c1CCN(C(C)C)C2 (stereo not given) | 8.5% (inactive) | –
CCC(C)n1c(-c2cc(OC)c(OC)c(OC)c2)nc2nc3ccccc3nc21 (stereo not given) | -1.08% [at 102 µM] (inactive) | –
